Assay results: PMC7862700, “An all-to-all approach to the identification of sequence-specific readers for epigenetic DNA modifications on cytosine”

How the values were obtained:
Experiment in all cases: DAPPL (digital affinity profiling via proximity ligation, sequencing); 10 mM Tris-HCl pH 7.5, 50 mM NaCl, 1 mM DTT, 4% glycerol, room temperature, 30 min; GST-TFs on glutathione beads, 16-mer random dsDNA library, 0.1% formaldehyde crosslink after washing; high values mean tight binding
Conditions in all cases: protein: recombinant; tags: N-terminal GST; dsDNA, one strand shown
FLI1 = target: T1, FLI1 (Homo sapiens, UniProt Q01543 1-452)
T1 sequence: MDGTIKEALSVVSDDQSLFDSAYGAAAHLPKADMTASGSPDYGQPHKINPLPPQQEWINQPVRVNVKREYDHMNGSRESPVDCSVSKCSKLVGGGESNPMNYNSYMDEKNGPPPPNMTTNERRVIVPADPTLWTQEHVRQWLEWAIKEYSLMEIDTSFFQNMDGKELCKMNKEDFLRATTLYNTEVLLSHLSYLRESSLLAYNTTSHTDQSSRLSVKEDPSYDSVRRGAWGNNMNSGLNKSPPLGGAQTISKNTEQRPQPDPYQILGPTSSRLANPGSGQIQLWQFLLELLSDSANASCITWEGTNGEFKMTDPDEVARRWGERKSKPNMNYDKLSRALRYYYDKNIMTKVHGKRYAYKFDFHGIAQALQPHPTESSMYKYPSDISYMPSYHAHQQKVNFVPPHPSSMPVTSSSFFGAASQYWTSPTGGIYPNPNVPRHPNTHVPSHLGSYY
How it was run: (§1)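 Human transcription factors carrying a GST fusion were produced in yeast, bound to glutathione beads, tagged with DNA barcodes and pooled together with a tag-only sample. Each pool was held with 200 nmole of a random double-stranded 16-mer DNA library in Tris/NaCl/DTT/glycerol buffer for 30 min at room temperature, then washed, crosslinked in 0.1% formaldehyde, proximity-ligated with BsaI/T4 ligase (1 h, 37 °C), PCR-amplified and sequenced on an Illumina NextSeq500. Binding signal is the read frequency of each hexamer for a given factor divided by its frequency in the tag-only sample.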

ELK1 = target: T2, ELK1 (Homo sapiens, UniProt P19419 1-428)
T2 sequence: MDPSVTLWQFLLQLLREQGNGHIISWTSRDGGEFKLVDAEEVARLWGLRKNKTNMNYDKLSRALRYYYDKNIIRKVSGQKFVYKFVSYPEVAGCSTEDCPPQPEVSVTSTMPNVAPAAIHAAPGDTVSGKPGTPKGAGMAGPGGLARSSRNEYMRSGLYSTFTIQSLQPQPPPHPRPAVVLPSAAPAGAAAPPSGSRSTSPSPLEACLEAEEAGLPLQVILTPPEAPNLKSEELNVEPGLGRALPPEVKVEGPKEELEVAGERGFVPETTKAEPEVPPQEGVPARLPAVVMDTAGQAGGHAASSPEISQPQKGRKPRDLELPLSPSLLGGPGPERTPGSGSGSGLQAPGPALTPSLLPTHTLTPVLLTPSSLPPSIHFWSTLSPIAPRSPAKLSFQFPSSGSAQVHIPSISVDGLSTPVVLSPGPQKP
How it was run: as §1

GABPA = target: T3, GABPA (Homo sapiens, UniProt Q06546 1-454)
T3 sequence: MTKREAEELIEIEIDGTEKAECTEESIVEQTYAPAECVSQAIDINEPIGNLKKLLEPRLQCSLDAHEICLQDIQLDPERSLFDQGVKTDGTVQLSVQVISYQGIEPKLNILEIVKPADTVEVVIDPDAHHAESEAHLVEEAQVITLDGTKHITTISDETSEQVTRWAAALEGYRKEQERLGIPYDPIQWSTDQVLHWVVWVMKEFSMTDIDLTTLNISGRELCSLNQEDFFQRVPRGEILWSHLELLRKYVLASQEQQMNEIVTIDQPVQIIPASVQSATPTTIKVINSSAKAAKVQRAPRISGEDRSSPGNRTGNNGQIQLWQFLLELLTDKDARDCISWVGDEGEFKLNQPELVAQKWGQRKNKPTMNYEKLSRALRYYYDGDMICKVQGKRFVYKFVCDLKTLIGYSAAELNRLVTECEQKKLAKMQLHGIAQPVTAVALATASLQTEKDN
How it was run: as §1

ERG = target: T4, ERG (Homo sapiens, UniProt P11308 1-479)
T4 sequence: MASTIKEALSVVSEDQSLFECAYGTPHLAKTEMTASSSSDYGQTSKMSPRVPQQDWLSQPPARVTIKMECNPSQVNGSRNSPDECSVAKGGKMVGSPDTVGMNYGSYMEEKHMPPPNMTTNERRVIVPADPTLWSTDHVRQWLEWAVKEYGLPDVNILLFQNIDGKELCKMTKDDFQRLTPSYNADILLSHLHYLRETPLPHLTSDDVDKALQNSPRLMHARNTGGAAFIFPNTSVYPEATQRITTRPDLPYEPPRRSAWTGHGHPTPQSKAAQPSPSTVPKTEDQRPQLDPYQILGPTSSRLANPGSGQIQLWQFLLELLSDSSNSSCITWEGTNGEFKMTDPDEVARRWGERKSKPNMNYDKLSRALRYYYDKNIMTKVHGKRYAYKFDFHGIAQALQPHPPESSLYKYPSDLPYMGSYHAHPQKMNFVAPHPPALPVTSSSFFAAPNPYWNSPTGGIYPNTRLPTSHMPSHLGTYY
How it was run: as §1

ELF1 = ELF1 (Homo sapiens, UniProt P32519 1-619)
How it was run: as §1

EHF = target: T5, EHF (Homo sapiens, UniProt Q9NZC4 1-300)
T5 sequence: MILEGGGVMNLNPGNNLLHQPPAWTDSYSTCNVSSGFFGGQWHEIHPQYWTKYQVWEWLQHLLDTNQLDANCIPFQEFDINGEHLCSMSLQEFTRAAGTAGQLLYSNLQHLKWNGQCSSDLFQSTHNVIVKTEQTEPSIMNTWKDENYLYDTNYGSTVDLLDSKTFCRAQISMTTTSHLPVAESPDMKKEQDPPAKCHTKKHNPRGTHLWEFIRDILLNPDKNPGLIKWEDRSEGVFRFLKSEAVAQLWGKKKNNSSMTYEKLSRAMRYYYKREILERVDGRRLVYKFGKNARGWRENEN
How it was run: as §1

SPI1 = SPI1 (Homo sapiens, UniProt P17947 1-270)
How it was run: as §1

SPIB = SPIB (Homo sapiens, UniProt Q01892 1-262)
How it was run: as §1

ELK3 = target: T6, ELK3 (Homo sapiens, UniProt P41970 1-407)
T6 sequence: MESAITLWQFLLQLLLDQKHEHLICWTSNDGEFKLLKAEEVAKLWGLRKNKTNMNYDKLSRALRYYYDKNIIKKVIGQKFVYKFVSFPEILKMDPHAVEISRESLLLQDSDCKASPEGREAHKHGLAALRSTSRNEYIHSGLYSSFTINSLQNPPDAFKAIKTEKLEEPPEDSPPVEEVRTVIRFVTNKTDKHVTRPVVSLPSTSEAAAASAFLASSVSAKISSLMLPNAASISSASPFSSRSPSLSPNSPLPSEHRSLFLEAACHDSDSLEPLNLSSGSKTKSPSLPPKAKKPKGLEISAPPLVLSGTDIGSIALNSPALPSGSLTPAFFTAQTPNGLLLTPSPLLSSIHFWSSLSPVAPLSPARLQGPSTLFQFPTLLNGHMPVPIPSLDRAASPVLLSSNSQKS
How it was run: as §1

Sequence of SPIB (Q01892 whole entry): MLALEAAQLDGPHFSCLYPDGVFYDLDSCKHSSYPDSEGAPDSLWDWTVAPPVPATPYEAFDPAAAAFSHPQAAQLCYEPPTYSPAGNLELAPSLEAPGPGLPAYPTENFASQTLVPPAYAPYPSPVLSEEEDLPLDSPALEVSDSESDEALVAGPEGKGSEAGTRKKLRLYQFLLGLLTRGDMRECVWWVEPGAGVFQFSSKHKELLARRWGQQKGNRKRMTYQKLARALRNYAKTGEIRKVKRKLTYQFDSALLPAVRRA
Sequence of ELF1 (P32519 whole entry): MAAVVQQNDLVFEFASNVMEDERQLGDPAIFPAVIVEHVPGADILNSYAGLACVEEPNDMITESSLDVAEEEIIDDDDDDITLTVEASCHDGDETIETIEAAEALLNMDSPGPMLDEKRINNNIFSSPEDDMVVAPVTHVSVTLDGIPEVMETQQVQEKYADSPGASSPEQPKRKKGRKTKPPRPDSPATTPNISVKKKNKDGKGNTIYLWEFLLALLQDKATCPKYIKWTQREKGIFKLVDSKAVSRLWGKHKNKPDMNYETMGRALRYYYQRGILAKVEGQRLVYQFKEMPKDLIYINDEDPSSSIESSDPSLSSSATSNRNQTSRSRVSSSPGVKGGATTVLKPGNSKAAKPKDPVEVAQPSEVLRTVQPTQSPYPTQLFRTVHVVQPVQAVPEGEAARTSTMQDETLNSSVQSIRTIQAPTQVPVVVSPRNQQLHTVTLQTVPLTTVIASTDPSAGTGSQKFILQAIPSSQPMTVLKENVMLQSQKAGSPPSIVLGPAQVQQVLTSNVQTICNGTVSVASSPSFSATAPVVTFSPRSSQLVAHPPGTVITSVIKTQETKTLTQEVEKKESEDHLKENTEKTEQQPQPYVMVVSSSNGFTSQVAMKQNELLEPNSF

Row | Sequence | binding signal (FLI1) | binding signal (ELK1) | binding signal (GABPA) | binding signal (ERG) | binding signal (ELF1) | binding signal (EHF) | binding signal (SPI1) | binding signal (SPIB) | binding signal (ELK3)
1 | CCTCGG | 1.2 fold enrichment (6-mer frequency, TF over GST control) | 1.17 fold enrichment (6-mer frequency, TF over GST control) | 1.2 fold enrichment (6-mer frequency, TF over GST control) | 1.2 fold enrichment (6-mer frequency, TF over GST control) | 1.24 fold enrichment (6-mer frequency, TF over GST control) | 1.33 fold enrichment (6-mer frequency, TF over GST control) | 1.14 fold enrichment (6-mer frequency, TF over GST control) | 1.15 fold enrichment (6-mer frequency, TF over GST control) | 1.05 fold enrichment (6-mer frequency, TF over GST control)
2 | AAACTG | 1.09 fold enrichment (6-mer frequency, TF over GST control) | 1.11 fold enrichment (6-mer frequency, TF over GST control) | 1.17 fold enrichment (6-mer frequency, TF over GST control) | 1.01 fold enrichment (6-mer frequency, TF over GST control) | 1.09 fold enrichment (6-mer frequency, TF over GST control) | 1.06 fold enrichment (6-mer frequency, TF over GST control) | 1.12 fold enrichment (6-mer frequency, TF over GST control) | 1.1 fold enrichment (6-mer frequency, TF over GST control) | 1.32 fold enrichment (6-mer frequency, TF over GST control)
3 | TTGCAC | 1.3 fold enrichment (6-mer frequency, TF over GST control) | 1.32 fold enrichment (6-mer frequency, TF over GST control) | 1.27 fold enrichment (6-mer frequency, TF over GST control) | 1.27 fold enrichment (6-mer frequency, TF over GST control) | 1.28 fold enrichment (6-mer frequency, TF over GST control) | 1.21 fold enrichment (6-mer frequency, TF over GST control) | 1.26 fold enrichment (6-mer frequency, TF over GST control) | 1.16 fold enrichment (6-mer frequency, TF over GST control) | 1.34 fold enrichment (6-mer frequency, TF over GST control)
4 | TGCAAT | 1.18 fold enrichment (6-mer frequency, TF over GST control) | 1.21 fold enrichment (6-mer frequency, TF over GST control) | 1.15 fold enrichment (6-mer frequency, TF over GST control) | 1.09 fold enrichment (6-mer frequency, TF over GST control) | 1.18 fold enrichment (6-mer frequency, TF over GST control) | 1.12 fold enrichment (6-mer frequency, TF over GST control) | 1.19 fold enrichment (6-mer frequency, TF over GST control) | 1.16 fold enrichment (6-mer frequency, TF over GST control) | 1.19 fold enrichment (6-mer frequency, TF over GST control)
5 | CGTCCT | 1.28 fold enrichment (6-mer frequency, TF over GST control) | 1.44 fold enrichment (6-mer frequency, TF over GST control) | 1.32 fold enrichment (6-mer frequency, TF over GST control) | 1.41 fold enrichment (6-mer frequency, TF over GST control) | 1.3 fold enrichment (6-mer frequency, TF over GST control) | 1.37 fold enrichment (6-mer frequency, TF over GST control) | 1.42 fold enrichment (6-mer frequency, TF over GST control) | 1.38 fold enrichment (6-mer frequency, TF over GST control) | 1.47 fold enrichment (6-mer frequency, TF over GST control)
6 | TCTTTT | 1.46 fold enrichment (6-mer frequency, TF over GST control) | 1.38 fold enrichment (6-mer frequency, TF over GST control) | 1.45 fold enrichment (6-mer frequency, TF over GST control) | 1.36 fold enrichment (6-mer frequency, TF over GST control) | 1.47 fold enrichment (6-mer frequency, TF over GST control) | 1.53 fold enrichment (6-mer frequency, TF over GST control) | 2.09 fold enrichment (6-mer frequency, TF over GST control) | 1.61 fold enrichment (6-mer frequency, TF over GST control) | 1.51 fold enrichment (6-mer frequency, TF over GST control)
7 | ATTCCA | 1.17 fold enrichment (6-mer frequency, TF over GST control) | 1.1 fold enrichment (6-mer frequency, TF over GST control) | 1.16 fold enrichment (6-mer frequency, TF over GST control) | 1.14 fold enrichment (6-mer frequency, TF over GST control) | 1.22 fold enrichment (6-mer frequency, TF over GST control) | 1.13 fold enrichment (6-mer frequency, TF over GST control) | 1.16 fold enrichment (6-mer frequency, TF over GST control) | 1.1 fold enrichment (6-mer frequency, TF over GST control) | 1.25 fold enrichment (6-mer frequency, TF over GST control)
8 | TTCGCA | 1.23 fold enrichment (6-mer frequency, TF over GST control) | 1.36 fold enrichment (6-mer frequency, TF over GST control) | 1.33 fold enrichment (6-mer frequency, TF over GST control) | 1.29 fold enrichment (6-mer frequency, TF over GST control) | 1.27 fold enrichment (6-mer frequency, TF over GST control) | 1.34 fold enrichment (6-mer frequency, TF over GST control) | 1.32 fold enrichment (6-mer frequency, TF over GST control) | 1.46 fold enrichment (6-mer frequency, TF over GST control) | 1.25 fold enrichment (6-mer frequency, TF over GST control)
